Source: PubChem BioAssay (NCI)
The panel holds about 83,000 compounds, 20% with a hit somewhere; the sample as a whole holds those more often.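 Each cell line was grown in a 96-well plate and treated with one concentration of compound for 48 hours. Values below 10 were considered active.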 A number with no mark means an inactive call. Activity calls are given as the source filed them.

Test system: UACC-62 melanoma
Experiment: NCI-60 one-dose screen, 48 h (100 = growth as untreated, 0 = no growth, -100 = all killed)
Details: 10 µM unless noted

Structure (SMILES) | growth
Cn1cc(-c2csc(-c3c[nH]c4ncccc34)n2)c2cc(F)cnc21 | 64.7%
O=C(C(=O)N1CCOCC1)c1ccc(OC2OC(CO)C(O)C(O)C2O)cc1 (configuration not stated) | 103%
ClC1C2CC(c3ccccc32)C1Cl (configuration not stated) | 101%
CN(C)c1nc(N)nc(Cn2c(-c3nonc3N)nc3ccccc32)n1 | 73%
Cc1nn(-c2ccc(Cl)cc2)c2nc3c(nc12)c(=O)oc1ccccc13 | 102%
Cn1cc(-c2nc(-c3c[nH]c4ncc(F)cc34)cs2)c2cccnc21 | 89.1%
Cc1ccc(C(O)C2=CC(=O)c3ccccc3C2=O)cc1 (configuration not stated) | 90.5%
NC(N)=N/N=C(/c1ccccc1)c1ccc(Cl)cc1 | 74.4%
O=C(C(=O)N1CCCCC1)c1ccc(OC2OC(CO)C(O)C(O)C2O)cc1 (configuration not stated) | 97.9%
COc1cc2c(cc1OC)C1CCN3C(=O)CCC3N1CC2 (configuration not stated) | 97%
NNC(=O)C1CC2c3ccccc3C1c1ccccc12 (configuration not stated) | 97.1%
Nc1nc(Cl)c2[nH]cnc2n1 | 100%
O=C(Nc1ccccc1Cl)c1cnc2ccc(C3CCNCC3)cn12 | 93.6%
CC(C)[C@]12O[C@H]1[C@@H]1O[C@]13[C@]1(O[C@H]1C[C@H]1C4=C(CC[C@@]13C)C(=O)OC4)[C@@H]2OC(=O)CN(C)C | -34.8% (active)
O=NC1CC=CCC1c1ccccc1 (configuration not stated) | 100%
O=C1C2C3C=CC(O3)C2C(=O)N1Nc1ccccc1 (configuration not stated) | 100%
COc1ccc(-c2c3c(nn2-c2ccc(N)cc2)CCc2cnoc2-3)cc1OC | 80%
